# Experimental data published in PubChem BioAssay AID1650 (Southern Research Specialized Biocontainment Screening …, 2009).
# Potency and affinity values are given separately. Active and inactive are the calls of the source. Entries that show only a call come without a potency. How the calls were made is not given here.
# Assay: mammalian cell viability reduction – secondary assay, cytotoxicity control for West Nile virus antiviral project, dose response (AID 1650)
# Details: Mammalian host cell viability, cytotoxicity counter-screen; series mostly up to 10 µM
row,Compound,outcome
1,CCN(CCCNC(=O)c1cc2c(-c3cccc(OC)c3)nn(C)c2s1)Cc1ccccc1,inactive
2,CN(C)CCNc1oc(COc2ccc(-c3ccccc3)cc2)nc1C#N,inactive
3,COc1ccc(C2c3ccc4ccccc4c3Oc3ncn(CCO)c(=N)c32)cc1 (centres undefined),inactive
4,Cn1c(CCN2CCCCC2)nc2cc(NC(=O)COc3ccc([N+](=O)[O-])cc3)ccc21,inactive
5,Nc1nonc1-n1nnc(C(=O)N/N=C/c2ccccc2Cl)c1CSc1ccccc1,inactive
6,CN1CCN(CCNC(=O)c2ccc3nc(-c4ccc(F)cc4)c(-c4ccc(F)cc4)nc3c2)CC1,inactive
7,Cc1c(Cc2ccccc2)c(NCCN(C)C)n2c(nc3ccccc32)c1C#N,inactive
8,CN1CCCC1CCNc1ccc2c(=O)c3ccccc3oc2c1 (centres undefined),inactive
9,COc1ccc(-c2csc(N(CCCN(C)C)C(=O)c3ccccc3Cl)n2)cc1,inactive
10,CCCN1CCN(C(=S)Nc2ccc3nc(N4CCN(CC)CC4)cc(C)c3c2)CC1,inactive
11,CCN(CC)CCCNC(=O)c1cc(-c2ccccc2)c(N2CCCCC2)s1,inactive
12,CCN1CCN(CCNC(=O)c2ccc(/C=C3\Sc4ccccc4N(Cc4ccccc4F)C3=O)cc2)CC1,inactive
13,CN1/C(=C\C(=S)NC(=O)c2cccc(Br)c2)C(C)(C)c2ccccc21,inactive
14,CC1CCCN(CCCNC(=O)c2ccc3c(c2)N(Cc2ccccc2F)C(=O)c2ccccc2S3(=O)=O)C1 (centres undefined),inactive
15,COc1cc(NC(=O)c2cc([N+](=O)[O-])ccc2Br)ccc1NC(=O)c1ccco1,inactive
16,CCN(CC)S(=O)(=O)c1ccc2c(c1)c(=O)c(C(=O)NCCc1ccc(OC)c(OC)c1)cn2C,inactive
17,CC[C@H]1CC2CN3CCc4c([nH]c5c([C@H]6C[C@H]7[C@H](CC)CN(C)[C@@H](Cc8c6[nH]c6ccccc86)[C@H]7C(=O)OC)c(OC)ccc45)C(C(=O)OC)(C2)C13,inactive
18,CC1(C)CC(NC(=O)COc2cc3oc(=O)c4c(c3cc2Cl)CCC4)CC(C)(C)N1,inactive
19,CCN1CCN(Cc2ccc(NC(=O)c3ccc(C)c(NC(=O)N4CCNC4=O)c3)cc2C(F)(F)F)CC1,inactive
20,CC(=O)Nc1ccccc1N(CC(O)Cn1c2ccccc2c2ccccc21)S(=O)(=O)c1ccc(C)cc1 (centres undefined),inactive

row,Compound,outcome
1,CCCC1=Nc2cc(C(=O)NCCN3CCCC3)ccc2Sc2ccccc21,inactive
2,CCN(CC)S(=O)(=O)c1ccc(NC(=O)CSc2nnc(-c3cccc(OC)c3)n2C)cc1,inactive
3,N#CC(C(=O)NC1CCCCC1)c1nc2ccccc2nc1N1CCN(c2ccc(F)cc2)CC1 (centres undefined),inactive
4,CN1CCN(c2nc(Nc3cccc(C(F)(F)F)c3)nc(N3CCOCC3)n2)CC1,inactive
5,CN(C)CCNS(=O)(=O)c1ccc(N2CCN(c3ccc(F)cc3)CC2)c([N+](=O)[O-])c1,inactive
6,N=C1C(c2nc(-c3ccc(Cl)cc3)cs2)=C(O)CN1CCCN1CCOCC1,inactive
7,CCOC(=O)c1cnc2ccc(OC)cc2c1Nc1ccc(N2CCN(C)CC2)cc1,inactive
8,O=C(/C=C/c1ccc2c(c1)OCO2)Nc1ccc(Cl)cn1,inactive
9,COc1ccc(OCC(O)Cn2c(=N)n(Cc3ccccc3)c3ccccc32)cc1 (centres undefined),inactive
10,CC(C)C(C(=O)Nc1ncn[nH]1)N1C(=O)c2ccccc2C1=O (centres undefined),inactive
11,CCOc1ccc(NC(=NCc2ccc3c(c2)OCO3)SC2CC(=O)N(c3ccc(OCC)cc3)C2=O)cc1 (centres undefined),inactive
12,Cc1cc2nc(Sc3c([N+](=O)[O-])nc(C)n3Cc3ccccc3)[nH]c2cc1C,inactive
13,CCOC(=O)c1sc(NC(=O)Nc2ccccc2)cc1C,inactive
14,COc1cc2cc(CN(CCc3ccccc3C)C(=S)NCCCN(C)C)c(=O)[nH]c2cc1OC,inactive
15,CN(C)CCCN(C(=O)c1ccc2c(c1)OCCO2)c1nc2ccc(Cl)cc2s1,inactive
16,CCc1ccc(-c2cc3c(=O)n(CC(=O)NCCCN4CCN(CC)CC4)nc(C)n3n2)cc1,inactive
17,O=c1c(O[C@@H]2O[C@H](CO)[C@@H](O)[C@H](O)[C@H]2O)c(-c2ccc(O)c(O)c2)oc2cc(O)cc(O)c12,inactive
18,CCC1CCCCN1CCCNC(=O)c1ccc(/C=C2/Sc3ccccc3NC2=O)cc1 (centres undefined),inactive
19,Cc1cccn2c(=O)c3cc(C(=O)NCCN4CCOCC4)c(=N)n(Cc4ccc(F)cc4)c3nc12,inactive
